RecA splice inh: inhibitors of M. tuberculosis RecA intein splicing. cell-free RecA intein splicing, fluorescence. inhibition, % (test concentration not listed). 0.75% of 290,000 active. AID 2221; in the data active = inhibition above about 30%
GDH-TPI inh: inhibits GDH-TPI coupling enzymes, artifact for Mtb FBA screen; GDH-TPI coupled enzyme counterscreen, NADH absorbance; inhibition, % at 4.8 µM; 1.2% of 360,000 active; AID 588335
FBA Mtb inh: Mtb fructose-bisphosphate aldolase inhibition; purified M. tuberculosis FBA, fluorescence read-out; inhibition, % at 1 µM; 2.3% of 360,000 active; AID 588726; in the data active = inhibition above about 27%
Target sequence (P9WQA3 whole entry, looked up): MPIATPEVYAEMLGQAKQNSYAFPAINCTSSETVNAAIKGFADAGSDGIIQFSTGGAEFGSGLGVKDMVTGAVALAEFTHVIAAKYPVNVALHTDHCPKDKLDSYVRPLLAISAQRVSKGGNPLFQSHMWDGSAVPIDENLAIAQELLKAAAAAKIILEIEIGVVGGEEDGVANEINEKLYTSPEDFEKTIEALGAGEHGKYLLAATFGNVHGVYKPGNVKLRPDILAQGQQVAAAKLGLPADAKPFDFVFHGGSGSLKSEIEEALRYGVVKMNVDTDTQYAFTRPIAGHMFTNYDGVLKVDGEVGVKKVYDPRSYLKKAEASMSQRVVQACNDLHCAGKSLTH
CCHFV vOTU inh: CCHFV vOTU protease inhibition; Pep-AMC fluorescence; 0.55% of 370,000 active; inhibition, % at 11.5 µM
DUSP3 inh: blocks human VHR1 dual specificity phosphatase | P51452 | recombinant VHR phosphatase, pNPP absorbance | inhibition, % at 13.3 µM | 0.52% of 290,000 active; in the data active = inhibition above about 50%
Target sequence (P51452 whole entry, looked up): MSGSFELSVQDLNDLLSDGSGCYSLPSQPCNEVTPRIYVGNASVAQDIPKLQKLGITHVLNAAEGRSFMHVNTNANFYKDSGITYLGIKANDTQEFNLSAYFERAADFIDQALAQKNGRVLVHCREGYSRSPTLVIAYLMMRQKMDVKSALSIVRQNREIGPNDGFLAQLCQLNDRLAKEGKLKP
3CLpro inhibitor: SARS-CoV 3CLpro protease inhibition | P0C6X7 | recombinant SARS-CoV 3CLpro, quenched FRET peptide cleavage | inhibition, % at 6 µM | 0.14% of 290,000 active | AID 1706; in the data active = inhibition above about 12%
A number is an active result; i = inactive; nt = no result shown; + = active, no number. This is a sample that favours compounds with a hit; in the whole collection about 4.7% have one here. Rule as the data show it, unless noted: active = inhibition above about 30%; inactive = the rest.

SMILES	RecA splice inh	GDH-TPI inh	FBA Mtb inh	CCHFV vOTU inh	DUSP3 inh	3CLpro inhibitor
Cc1cccc(/C=C\c2nc3ccccc3c(=O)[nH]2)c1	i	31	i	i	i	i
Cc1cc(-c2ccco2)c(C#N)c2nc3ccccc3n12	i	31	i	i	i	i
O=C(c1cc(COc2cccc(C(F)(F)F)c2)on1)N1CCC(Oc2cccnc2)CC1	i	i	i	i	i	i
CSc1nc2nc(Cl)c(Cl)nc2[nH]1	nt	37	+	i	nt	nt
CC(=O)Nc1ccc(Nc2cc(C)nc3ccccc23)cc1	i	37.9	i	i	nt	nt
CCN(CC)S(=O)(=O)c1ccc(N2CCCC2)c(NC(=O)CC(C)(C)C)c1	i	i	i	i	i	i
CCOC(=O)/C(C#N)=N/Nc1ccccc1C#N	i	i	i	i	i	i
CCN(CC)CCCNC(=O)c1cc(Cl)c(NC(=O)C2=C(C)OCCS2)cc1OC	i	i	i	i	i	i
Nc1ccn(CC(=O)NCCNc2ccc([N+](=O)[O-])cn2)c(=O)n1	nt	33	i	i	nt	nt
O=[N+]([O-])c1ccc(N2CCOCC2)c2ccncc12	30	i	i	i	i	i
COCCn1c(N)c(C#N)c2nc3ccccc3nc21	i	i	115	i	i	i
O=C(Nc1cccc(S(=O)(=O)NC2=NCCC2)c1)c1cc(-c2ccco2)nc2ccccc12	i	i	i	i	51.7	i
CCOc1ccccc1C(=O)N/N=C/c1ccoc1	i	i	i	i	i	i
Cc1ccc(NC(=O)c2cc([N+](=O)[O-])ccc2N2CCOCC2)cc1S(=O)(=O)N(C)C	i	42	i	i	i	i
COc1cc(/C=N/NC(=O)c2cccc(NC(=O)c3ccccc3)c2)ccc1O	i	37	i	i	i	i
CCN1CCc2nc(NC(=O)c3ccccc3)sc2C1	i	33	i	i	i	i
C[C@@H]1COc2cc(NCCCN3CCOCC3)ccc2S(=O)(=O)N1	nt	nt	nt	i	nt	nt
C=CCc1c(C)nc(C)nc1N/N=C/c1ccc(F)cc1	i	32	i	i	i	i
O=C(Nc1ccc(C(=O)O)cc1)/C(=C\C=C\c1ccccc1)NC(=O)c1ccccc1Br	i	52	i	i	i	i
Cc1nn(-c2ccccc2)c2c1C(c1ccc(Br)s1)C(C#N)=C(N)O2 (stereo unspecified)	nt	i	i	nt	i	i
Nc1ccc(-c2nc3cc(N)ccc3n2CCO)cc1	i	i	+	i	i	i
COc1ccc2[nH]c3c(=O)n(CCN4CCOCC4)cnc3c2c1	i	30.9	151.6	i	i	i
COc1cccc(/C=C/C(=O)c2ccc(NS(=O)(=O)c3ccc(C)cc3)cc2)c1	34	i	i	i	i	i
O=C(NCc1ccccc1F)C1CCCN1S(=O)(=O)c1ccc(F)cc1 (stereo unspecified)	i	i	i	i	59	i
CCOC(=O)c1nc2sc3c(c2c(=O)[nH]1)CCCC3	i	i	181	i	i	i
SMILES	RecA splice inh	GDH-TPI inh	FBA Mtb inh	CCHFV vOTU inh	DUSP3 inh	3CLpro inhibitor
CCN1C=C(C(=O)OC)C(c2cccc(C)c2)C(C(=O)OC)=C1	i	i	+	i	i	i
CC(=O)N/C(=C\c1ccc(F)cc1)C(=O)N(C)C	i	i	i	i	i	i
COc1ccc(C(=O)C2CCCN(Cc3ccc4nonc4c3)C2)cc1OC (stereo unspecified)	i	i	i	i	i	i
COc1ccccc1/C=N/NC(=O)c1[nH]c(C)c(C(=O)N/N=C/c2ccccc2OC)c1C	i	54	i	i	i	i
COc1ccc(/C=C(\NC(=O)c2cccs2)C(=O)NC(C)(C)C)cc1OC	i	i	i	i	53	i
Cc1oc2cc3oc(=O)c(CC(=O)N[C@H](C(=O)N[C@@H](C(=O)O)c4ccccc4)C(C)C)c(C)c3cc2c1C	i	i	i	i	i	i
CCOC(=O)c1nnc(-c2cccs2)nc1NC(C)C	i	31	i	i	i	i
C[C@H]1COc2cc(Br)ccc2S(=O)(=O)N1Cc1cn(Cc2ccc(Br)cc2)nn1	nt	nt	nt	i	nt	nt
Cc1cc(C)nc(SCC(=O)N(C)CC(=O)Nc2ccccc2Br)n1	i	i	i	i	nt	nt
Nc1nc(-c2ccc3c(c2)OCCO3)cs1	i	i	i	i	i	i
CCCn1c(=O)[nH]c(=O)c2c1nc(-c1ccc(OC(F)(F)C(F)C(F)(F)F)cc1)n2CCOC (stereo unspecified)	i	i	i	i	i	i
Cc1cccc(-c2nc(CS(=O)CC(=O)NC3CCCC3)c(C)o2)c1 (stereo unspecified)	nt	i	i	i	i	i
COc1cc2oc(=O)c(Br)c(C)c2c(OC)c1OC	nt	i	i	i	i	i
Cc1c(OCC(=O)NCCN2CCOCC2)ccc2c1oc(=O)c1ccccc12	i	i	124	i	i	i
Cc1noc(/C=C/N(C)C)c1S(=O)(=O)N1CCCC(C(=O)NCc2cccs2)C1 (stereo unspecified)	i	38	i	i	i	i
O=C(NCc1ccco1)c1nc2nc(-c3cccs3)cc(C(F)(F)F)n2n1	i	i	+	i	i	i
Cc1cc(NC(=O)OC(C)(C)C)c(-n2nnnc2C(C(=O)c2ccccc2)N2CCOCC2)cc1C (stereo unspecified)	nt	nt	nt	i	nt	nt
COC(=O)c1cccc(OCCCN2CCC(C(O)(c3ccccc3)c3ccccc3)CC2)c1	nt	nt	nt	i	nt	nt
Cc1cc(=O)oc2cc(OCC(=O)NCC3CCC(C(=O)O)CC3)ccc12 (stereo unspecified)	i	i	i	i	i	i
O=C(NCCNC(=O)c1cc(OCC(F)(F)F)ccc1OCC(F)(F)F)Nc1cccc(C(F)(F)F)c1	i	i	i	i	i	16
CN(C)c1ccc(/C=C(/NC(=O)c2ccccc2)C(=O)NCCN2CCOCC2)cc1	i	i	i	i	i	i
COc1ccc(/C=N/NC2=NS(=O)(=O)c3ccccc32)cc1OC	i	34.9	i	i	i	i
Cc1ccc(Nc2c(-c3ccco3)nc3ccccn23)cc1	i	i	121.2	i	i	i
CCCc1cc(=O)oc2cc(OCC(=O)NCC(O)c3ccccc3)ccc12 (stereo unspecified)	i	i	i	i	53	i
CCOC(=O)[C@]12CCC=C1N(Cc1ccc(Cl)cc1Cl)C(=O)[C@H](CC(=O)NCCCOC)C2	nt	nt	nt	i	nt	nt
SMILES	RecA splice inh	GDH-TPI inh	FBA Mtb inh	CCHFV vOTU inh	DUSP3 inh	3CLpro inhibitor
CSCCC(NC(=O)COc1ccccc1)C(=O)N(C)Cc1ccc(Cl)cc1Cl (stereo unspecified)	nt	i	i	i	nt	nt
CN(C)c1ccc(C(=O)Nc2ccc(S(=O)(=O)NC3=NCCCCC3)cc2)cc1	i	33	i	i	i	i
Cn1nnnc1SCC(=O)Nc1ccc(Oc2ccccc2)cc1	i	i	i	i	i	i
CCOC(=O)c1c(C)[nH]c(C(=O)N/N=C\c2ccccc2O)c1C	i	i	i	i	i	i
CCOC(=O)N1CCC(Nc2c(-c3ccc(C)c(C)c3)c(=O)c2=O)CC1	i	33.0	i	i	i	i
Cc1ccc(-n2[nH]c(C)c(C=Nc3ccc4[nH]c(=O)[nH]c4c3)c2=O)cc1	i	i	i	i	i	i
CCOCCCNC(=O)c1cc2c(=O)n3cccc(C)c3nc2s1	i	i	i	i	i	i
CCNC(=S)NNC(=O)c1cccn(Cc2ccc(Cl)cc2Cl)c1=O	i	32.0	i	i	i	i
O=C(N/N=C/c1ccco1)c1cc(-c2cccc(Br)c2)nc2ccccc12	i	41	i	i	i	i

Source: PubChem (several laboratories)
